# This excerpt belongs to a sample that is enriched for hits.
# TTR transcr act: activators of transthyretin transcription; SH-SY5Y TTR promoter Gaussia luciferase, luminescence; 100% = recombinant luciferase protein wells; activation, % at 16.7 µM; actives 1.3% (n = 92,000);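 active = activation above the mean of all tested compounds plus 3 SD, cut at about 9.5% in these data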;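 also: cells exposed to compounds for one day before reading; 0% = median of all test compound wells on the plate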
# TTR inh HuH7: decreases TTR transcription in HuH7 cells in activator counter-screen; shares compounds with TTR transcr act; HuH7 TTR promoter-Gaussia luciferase reporter, luminescence; inhibition, % at 16.7 µM; actives 4% (n = 1,100);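 active = average inhibition above the solvent-only control wells' mean plus 3 SD, cut at about 15% in these data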;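 also: 0% = cells with DMSO only and 100% = cells with inhibitor control FD; inhibitors lower well luminescence so higher value means more inhibition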
# TTR act confirm: confirmation of human transthyretin transcription activators. shares compounds with TTR transcr act. SHSY5Y TTR promoter Gaussia luciferase, luminescence; 100% = purified Lucia enzyme wells, no cells. activation, % at 16.7 µM. 1,100 tested, under 10 active. AID 1117280;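 active = mean activation above a set limit taken from the earlier primary screen, cut at about 11% in these data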;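 also: 0% = DMSO-treated cells and 100% = recombinant Lucia luciferase without cells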
# Numbers without * were called inactive.
SMILES,TTR transcr act,others
C[C@H]1C2CC(OC(=O)Nc3ccc(C#N)cc3)C(C2)[C@H]2CCCCN21 (some centres undefined),0,
Cn1ccc2cc(S(=O)(=O)N3CCN(S(=O)(=O)c4c(F)cccc4F)CC3)ccc21,1,
CN1OC[C@@H]2CN(CC3CCCCC3)[C@H](c3ccc(-c4ccc(C#N)cc4)cc3)C[C@@H]21,3,
Fc1ccccc1Cn1ccc2ccc(-c3ccc4ccn(Cc5ccccc5F)c4c3)cc21,0,
COc1ccc(C(c2nnnn2Cc2ccccc2)N2CCN(C(=O)c3ccco3)CC2)cc1 (centres undefined),-4,
CCCCNC(=O)NS(=O)(=O)c1cnccc1Sc1ccc(Cl)cc1,16*,TTR inh HuH7=-17;TTR act confirm=0
CCc1cc(=O)oc2cc(OCC(=O)NCCCn3ccnc3)c(Cl)cc12,-1,
CCS(=O)(=O)Nc1ccc2c(c1)C(=O)N(C)[C@@H]1CC[C@H](CC(=O)NCCCN3CCOCC3)O[C@H]1CO2,-1,
COc1ccc(C(C)(NC(C)=O)c2nc(-c3cc(F)cc(F)c3)cs2)cc1 (centres undefined),-2,
Cc1ccccc1NC(=O)OC1CC2CC1[C@H]1CCCCN1[C@H]2Cc1ccccc1 (some centres undefined),-2,
Cc1ccc(/C=C(\C#N)C(=O)NCC2CCCO2)o1 (centres undefined),5,
O=C(OCc1ccccc1)[C@H](Cc1ccccc1)NC(=O)[C@@H]1CC=C[C@@H]2CCN(C3CCCCC3)C(=O)[C@@H]21,0,
Cc1cccc(N2CCN(C(=O)Cn3cccc3C(=O)c3ccccc3)CC2)c1C,1,
CCc1ccc(Nc2nc(C)cc(C)c2C(N)=O)cc1,1,
CC/C(=N\NC(=O)Cc1ccc(Br)cc1)c1cccs1,42*,TTR inh HuH7=-29;TTR act confirm=0
O=C1CCC[C@H]2C[C@H](NCc3ccc(F)cc3)CC[C@]23CCCN13,4,
Cc1ccc(NC(=O)OC2CC3CC2[C@H]2CCCCN2C3)cc1C (some centres undefined),0,
CN1CCC(N[C@@H](Cc2ccccc2)C(=O)NCCCc2ccccc2)(C(=O)NCCc2c[nH]c3ccccc23)CC1,5,
COc1cc(-c2cc(C(=O)NN3CCN(C)CC3)c3ccccc3n2)cc(OC)c1OC,36*,TTR inh HuH7=-11;TTR act confirm=3
COc1ccc2[nH]c3c(c2c1)CCN[C@]31C(=O)N(C)c2ccc(Br)cc21,0,
Cc1cc(C)c(C)c(OCC(=O)O/N=C(\N)c2ccccn2)c1,10*,TTR inh HuH7=-21;TTR act confirm=0
C=CCn1c(-c2ccccc2)nc(=S)c2c1CCCC2,11*,TTR inh HuH7=3;TTR act confirm=0
Cc1cccc(/C(N)=N/OC(=O)COc2ccc(Cl)c(C)c2)c1,11*,TTR inh HuH7=-10;TTR act confirm=-1
Brc1cccc(Cn2ccc3ccc(-c4ccc5ccn(Cc6cccc(Br)c6)c5c4)cc32)c1,-1,
CCOc1ccc(C(=O)N[C@H](C(=O)Nc2ccccc2OC)C(C)C)cc1,2,
SMILES,TTR transcr act,others
COC(=O)[C@]12C[C@H](CC(=O)NCc3ccc(OC)c(OC)c3)C(=O)N(Cc3cccc4ccccc34)C1=C[C@H](C1CCCC1)O[C@@H]2C,-3,
OCCC#Cc1c(-c2ccsc2)sc2ccccc12,10.0*,TTR inh HuH7=-8;TTR act confirm=-1
O=C(NC1CCCCCC1)c1cccc(S(=O)(=O)N2CCOCC2)c1,3,
COC(=O)[C@]12CCCCC=C1N(Cc1ccc(OC)cc1)C(=O)[C@@H]2CC(=O)NCc1ccccc1,-1,
CCCNC(=O)c1ccc(N2CCC3(CC2)CC(c2ccccc2)=NO3)c(NC(=O)c2cccc(OC)c2)c1,-3,
O=C(O)CCn1[nH]c(=O)ccc1=O,27*,TTR inh HuH7=-9;TTR act confirm=1
Cc1c(S(=O)(=O)c2ccccn2)c(N)n(Cc2cccc(Cl)c2)c1C,-1,
O=C(O)c1ccc(COc2ccccc2/C=C2\NC(=O)N(Cc3ccc(F)cc3)C2=O)cc1,9,
COc1ccc2cc3cc(C(=O)Nc4ccc(F)cc4)sc3nc2c1,3,
Cc1cc(C)c(C(=O)CC(=O)c2cccnc2)c(C)c1,15*,TTR inh HuH7=-7;TTR act confirm=0
CCOC(=O)CCC(NC(=O)CCCCC(=O)NC(CCC(=O)OCC)C(=O)OCC)C(=O)OCC (centres undefined),4,
Cn1cccc1[C@]1(O)C(=O)Nc2ccc(F)cc21,3,
NCCNc1ccc2nnnn2n1,19*,TTR inh HuH7=-8;TTR act confirm=3
Cc1cccc(NC(=S)N2CCN(c3ccc(F)cc3)CC2)c1,11*,TTR inh HuH7=-1;TTR act confirm=0
CCCCCCCCN1C(=O)[C@@H](CC(=O)N2CCN(C(=O)c3ccco3)CC2)C[C@@]2(C(=O)OC)C1=C[C@H](C(C)C)O[C@@H]2C1CC1,-2,
Nc1nc(NCCCN2CCOCC2)nc(Nc2ccc(Cl)cc2)c1[N+](=O)[O-],13*,TTR inh HuH7=-8;TTR act confirm=0
COc1ccc(Cn2ccc3ccc(-c4ccc5ccn(C(=O)c6ccc(C)cc6)c5c4)cc32)cc1,-1,
CCCC1CCC2(CCCN2CCOC(=O)Nc2ccc(OC)cc2)CC1 (centres undefined),1,
COC(=O)[C@]12C[C@H](CC(=O)N3CCC(c4ccccc4)CC3)C(=O)N(Cc3ccc(Cl)cc3Cl)C1=C[C@H](C(C)(C)C)O[C@@H]2C,1,
CCCSc1ncnc2[nH]ncc12,13*,TTR inh HuH7=-4;TTR act confirm=0
CCC(c1nnnn1Cc1ccco1)N(Cc1cc2cc(C)cc(C)c2[nH]c1=O)CC1CCCO1 (centres undefined),18*,TTR inh HuH7=14;TTR act confirm=0
COC(=O)[C@]12CCCCC=C1N(Cc1ccc(OC)cc1)C(=O)[C@@H]2CC(=O)NCCC(C)C,-1,
C=CCCC1CN(Cc2ccc(OC)cc2)S(=O)(=O)c2c(F)cccc2O1 (centres undefined),-1,
CC1=C(C(=O)Nc2ccccc2C)C(c2ccccc2)NC(=O)N1 (centres undefined),-1,
CNC(=O)CN(Cc1ccccc1)S(=O)(=O)c1ccccc1,2,
SMILES,TTR transcr act,others
COc1ccc(CC(=O)Nc2cccc(-c3csc(C)n3)c2)cc1,-1,
Nc1nc(Nc2ccccc2)nc(N2CCOCC2)c1[N+](=O)[O-],1,
O=C(Nc1nc2ncccn2c1-c1ccccc1)c1ccc(F)cc1,0,
CN1CC(O)([C@H](Cc2ccccc2)NC(=O)OC(C)(C)C)OCC1C(=O)NCc1cccc2ccccc12 (some centres undefined),-4,
CCC[C@H]1[C@@H](OC(=O)NC2CCC2)CC[C@@]23CCCN2C(=O)CCC[C@@H]13,3,
C[C@H]1[C@@H](OC(=O)Nc2cccc(C(F)(F)F)c2)CC[C@@]23CCCN2C(=O)CCC[C@@H]13,-1,
Cc1ccc2c(c1)nnn2C1CCN(C(=O)NCc2ccccc2)CC1,9.7*,TTR inh HuH7=6;TTR act confirm=-1
CO[C@H]([C@H](C)/C=C/N(C)C=O)[C@@H](C)C(=O)CC[C@H](C)[C@H](O)[C@H](C)[C@H]1OC(=O)/C=C/C(C)=C/C[C@H](O)C[C@@H]2C=CC[C@@H](C[C@H](OC)[C@@H](C)[C@@H](OC)C[C@@H](OC)[C@@H]1C)O2,3,
O=C(CSc1nnc(NC(=O)c2ccco2)s1)Nc1ccc(F)cc1,2,
CC(C)Cn1c(-c2ccccc2)nc(=S)c2c1CCCC2,0,
O=C1CN(C(=O)OCc2ccccc2)c2ccccc2N1,14*,TTR inh HuH7=-10;TTR act confirm=0
N=c1sccn1CC(=O)Nc1cccc2ccccc12,2,
COc1ccc(C(=O)NCc2cccnc2)cc1OC,1,
Cc1cc(C)c(C)c(OCC(=O)O/N=C(\N)c2ccncc2)c1,0,
CCN(C(=O)[C@@H](C1CC1)[C@@H](O)c1ccc(C(C)=O)cc1)c1ccccc1,0,
Cc1cccc(Cn2cc(COC(=O)NCCc3ccccc3)nn2)c1,0,
Cc1ccc(CNc2ncnc3[nH]ncc23)cc1,1,

# High-throughput results (PubChem)
